The source of these data is PubChem BioAssay AID602197 (NMMLSC, 2012).

The list shows a part of the results. The source made the active and inactive calls. Rule as the data show it: active = response above about 24%; inactive = the rest.

The nature of this assay: yeast V-ATPase proton pumping modulators, confirmation, S. cerevisiae, pH-sensitive GFP, second cherry-pick (AID 602197).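 Also: plate controls were vehicle wells for no effect and positive control wells for full effect.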 To be noted: S. cerevisiae pHLuorin cytosolic pH, V-ATPase proton transport; at 10 µM; stronger effect = higher value.
In the case of `CCc1ccc(CNC(=O)CCc2nc(-c3cccs3)no2)cc1`, the response was 2.27% (inactive).

In the case of `COC(=O)c1cc(Oc2ccc(S(=O)(=O)N3CCOCC3)cc2[N+](=O)[O-])cc(C(=O)OC)c1`, the response is 0.18% (inactive).

Turning to `Cc1cc(CO)nn1-c1ccc([N+](=O)[O-])cc1`, the response is 2.63% (inactive).

For the compound `O=C(COc1cc2oc(=O)c3c(c2cc1Cl)CCC3)NCCCN1CCOCC1`, the response is 2.9% (inactive).

As for `Cc1ccnc(SCC(=O)Nc2cccc(S(=O)(=O)N3CCOCC3)c2)n1`, the response was 0.72% (inactive).

For the compound `CCCc1nnc(NC(=O)c2cc(OC)cc(OC)c2)s1`, the response is -0.87% (inactive).

On to `Cc1cc(=O)[nH]c(N/N=C/c2c(C)nn(-c3ccccc3Cl)c2Cl)n1`, for which the response was -0.02% (inactive).

In the case of `Cc1ccc2nc(-c3ccncc3)cc(C(=O)Nc3ccc(OC(F)F)cc3)c2c1`, the response is 2.3% (inactive).

For the compound `O=S(=O)(c1ccc(-c2ccno2)s1)N1CCCCC1`, the response is -6.9% (inactive).

Consider `O=C(O/N=C(/c1ccccc1)c1ccncc1)c1ccccc1[N+](=O)[O-]`, for which the response is 4.81% (inactive).

For the compound `CCOC(=O)Cn1c(-c2cccnc2Cl)nc2ccccc21`, the response is 1.29% (inactive).

On to `O=C1c2ccccc2C(=O)N1CCCCCCN1C(=O)c2ccccc2C1=O`, for which the response was 2.04% (inactive).

As for `OCc1nc(CO)n(Cc2ccccc2)n1`, the response is -7.16% (inactive).

As to `C/C=C/C(=O)OCc1csc(CC(=O)Nc2ccccc2C)n1`, the response is -3.22% (inactive).

Take `O=C(NCC1CCCCC1)c1cc(S(=O)(=O)N2CCCCC2)ccc1N1CCOCC1`: the response is -0.11% (inactive).

As to `CCOC(=O)N1CCN(CC(=O)n2c(C)c(C)c3ccccc32)CC1`, the response was 1.66% (inactive).

In the case of `Cc1cc(=O)c2ccc(NC(=O)c3ccccc3)cc2[nH]1`, the response is -0.97% (inactive).

As for `COc1cccc(OC)c1C(=O)OCC(=O)/C(C#N)=C(\C)N`, the response was -0.01% (inactive).

Consider `O=C1Oc2ccccc2C(=O)/C1=C/c1ccccc1O`, for which the response is 91.4% (active).

In the case of `CCOc1ccc(CCNC(=O)C2=C(C)C(=O)OC23CCC(C)CC3)cc1OCC` (stereo not drawn), the response was 5.21% (inactive).

With `O=C(COC(=O)c1ccccc1Br)Nc1nnc(-c2ccccc2)o1`, the response is 3.01% (inactive).

With `O=S1(=O)C=C(SCCN2CCCC2)c2ccccc21`, the response was -0.88% (inactive).

With `COc1ccc(/C=N/NC(=O)c2cccc(C(F)(F)F)c2)cc1`, the response is -3.87% (inactive).
